This passage reports morphology score results from the supplement of paper PMC13380429.

This test has as its system Vero E6 infected with SARS-CoV-2. Description: morphology score (similarity to uninfected cells); higher = more like uninfected cells. The note with it: 24 h.
Regarding `c1ccc2c(c1)CCCc1cc(NCCN3CCOCC3)nnc1-2` (10 µM), the morphology score is -0.11.
Under `CC[C@H]1[C@@H](O)[C@@H]2[C@H](CC[C@]3(C)[C@@H]([C@H](C)CCOS(=O)(=O)O)CC[C@@H]23)[C@@]2(C)CC[C@@H](O)C[C@@H]12` (10 µM) stands -0.0685; under `COc1cc2c(NC3CCN(C(C)C)CC3)nc(C3CCCCC3)nc2cc1OCCCN1CCCC1` (10 µM), 0.297; under `C[C@@H](O)[C@H]1C(=O)N2C(C(=O)O)=C(S[C@@H]3CN[C@H](C(=O)Nc4cccc(C(=O)O)c4)C3)[C@H](C)[C@H]12` [ertapenem] (10 µM), 0.126.
On to `Cc1ncc(COP(=O)([O-])[O-])c(CN(CCN(CC(=O)O)Cc2c(COP(=O)([O-])O)cnc(C)c2O)CC(=O)O)c1O.[Mn].[Na+].[Na+].[Na+]` [Mangafodipir (trisodium)] (10 µM), for which the morphology score was -0.000637.
As for `NC[C@H]1O[C@H](O[C@H]2[C@H](O)[C@@H](O[C@H]3O[C@H](CO)[C@@H](O)[C@H](N)[C@H]3O)[C@H](N)C[C@@H]2N)[C@H](N)[C@@H](O)[C@@H]1O` [bekanamycin] (10 µM), the figure is 0.0989; as for `O=C(C1CCCCC1)N1CC(=O)N2CCc3ccccc3C2C1` (stereo not given) [praziquantel] (10 µM), 0.151; as for `C[C@]12CC[C@@H]3c4ccc(O)cc4CC[C@H]3[C@@H]1CC[C@@H]2O` [estradiol] (10 µM), -0.0909.
As for `O=C(NCCN1CCOCC1)c1ccc(Cl)cc1` [moclobemide] (10 µM), the figure is 0.182; as for `CCC(CO)(C(=O)OC1CC2CCC(C1)[N+]2(C)C)c1ccccc1` (stereo not given) [troventol] (10 µM), -0.023; as for `Nc1ccc(S(=O)(=O)NC(=O)c2ccccc2)cc1` [sulfabenzamide] (10 µM), 0.0893.
Consider `CN(C)C(=O)Oc1cccc([N+](C)(C)C)c1` [neostigmine] (10 µM), for which the morphology score was -0.107.
As for `CCNC(=O)c1noc(-c2cc(C(C)C)c(O)cc2O)c1-c1ccc(CN2CCOCC2)cc1` (0.833333 µM), the figure is 0.0632; as for `COc1cc([C@@H]2c3cc4c(cc3[C@@H](O[C@@H]3O[C@@H]5CO[C@@H](C)O[C@H]5[C@H](O)[C@H]3O)[C@H]3COC(=O)[C@H]23)OCO4)cc(OC)c1OP(=O)(O)O` [etoposide-phosphate] (10 µM), 0.101.
Under `CCCCCCCCCCCCCCCCCCN(CCCCCCCCCCCCCCCCCC)CCCN(CCO)CCO` [avridine] (10 µM) stands 0.0689; under `COc1ccc(C(=O)Nc2c(Cl)cncc2Cl)cc1OC1CCCC1` [piclamilast] (10 µM), 0.363.
`CCN1CCN(Cc2ccc(C(=O)Nc3ccc(C)c(Oc4ccc5c(c4)CC(=O)N5)c3)cc2C(F)(F)F)CC1` (0.833333 µM) came in with a morphology score of 0.0277.
As to `CCCCN1CCC(CCC(=O)c2cc(Cl)c(N)cc2OC)CC1` (10 µM), the morphology score was 0.237.
As for `Sc1ncnc2nc[nH]c12` [mercaptopurine] (0.833333 µM), the morphology score is 0.0241.
The compound `c1ccc(CCNc2nc(-c3ccccc3)cs2)cc1` [fanetizole] (10 µM) registered a morphology score of -0.0158.
`CSc1nc(-c2ccc(F)cc2)c(-c2ccnc(N[C@@H](C)c3ccccc3)c2)[nH]1` (10 µM) returned a morphology score of -0.159.
Under `CS(=O)(=O)Nc1ccc(-c2coc3cc(OCc4cccc(C(=O)O)c4)ccc3c2=O)cc1` (10 µM) stands 0.0543.
In turn, `O=C1NC(c2ccccc2)(c2ccccc2)C(=O)N1COP(=O)(O)O` [fosphenytoin] (10 µM) showed a morphology score of -0.197.
In turn, `Cc1cc(Cn2cnc3c2C[C@@H](C(=O)O)N(C(=O)C(c2ccccc2)c2ccccc2)C3)ccc1N(C)C` (10 µM) showed a morphology score of 0.0919.
As to `CCC(C)SSc1ncc[nH]1` (stereo not given) (10 µM), the morphology score is -0.172.
Compound `CC(=O)O[C@H]1C[C@@H]2CC[C@@H]3[C@H](CC[C@@]4(C)[C@H]3C[C@H]([N+]3(C)CCCCC3)[C@@H]4OC(C)=O)[C@@]2(C)C[C@@H]1[N+]1(C)CCCCC1` [pancuronium] (10 µM) returned a morphology score of 0.254.
As for `CC/C(=C(/c1ccc(/C=C/C(=O)O)cc1)c1ccc2[nH]ncc2c1)c1ccc(F)cc1Cl` (10 µM), the figure is 0.0792.
As for `CNC(=O)c1cccc(NC(=O)N2CCC(Oc3ccccc3Cl)CC2)c1` (10 µM), the figure is -0.102.
As for `O=C1C(=Cc2cccnc2)C(=O)c2ccccc21` (10 µM), the figure is 0.19; as for `CCN(CC)C(=O)N1CCN(C)CC1` [diethylcarbamazine] (10 µM), 0.035; as for `NS(=O)(=O)c1nn2cc(-c3ccccc3)nc2s1` (10 µM), 0.289.
`CC(C)C(=O)Nc1ncc(-c2cc(C(F)F)nn2-c2c(Cl)cccc2Cl)s1` (10 µM) gave a morphology score of -0.133.
In turn, `O=Nc1c(-c2c(O)[nH]c3ccccc23)[nH]c2ccccc12` [indirubin-3-monoxime] (0.833333 µM) came in with a morphology score of 0.00718.
On to `CCOC(=O)N[C@@H]1CC[C@@H]2[C@@H](C1)C[C@H]1C(=O)O[C@H](C)[C@H]1[C@H]2/C=C/c1ccc(-c2cccc(F)c2)cn1` [vorapaxar] (10 µM), for which the morphology score came to 0.209.
Under `CC1(C)S[C@@H]2[C@H](N3C(=O)[C@@H](c4ccccc4)NC3(C)C)C(=O)N2[C@H]1C(=O)O` [hetacillin] (10 µM) stands 0.138; under `COc1cn(-c2ccc(-n3cccn3)cc2F)nc(-c2ccnn2-c2ccccc2)c1=O` (10 µM), 0.0337.
Compound `Cc1nc(=O)c2cc(CN(C)c3ccc(C(=O)N[C@@H](CCC(=O)O)C(=O)O)s3)ccc2[nH]1` [raltitrexed] (0.833333 µM) displayed a morphology score of -0.207.
As for `O=C(N[C@H]1CCN(C(=O)c2cc(C(F)(F)F)cc(C(F)(F)F)c2)[C@H](Cc2ccc(Cl)cc2)C1)c1ccnc2ccccc12` (10 µM), the figure is 0.195; as for `CC(C)=CCC/C(C)=C/CC/C(C)=C/C=C/C(C)=C/C(=O)O` [peretinoin] (10 µM), -0.00242; as for `CN(C)CCn1nnnc1SCC1=C(C(=O)O)N2C(=O)[C@@H](NC(=O)Cc3csc(N)n3)[C@H]2SC1` [cefotiam] (10 µM), 0.212.
